# NPR1 antag – blocks ANP-stimulated signaling of human Npr1 receptor; P16066; HEK293 hNpr1 GloSensor cGMP, ANP-stimulated luminescence; Potency, µM (top dose mostly 46.3 µM), for the others: top-dose activity change, negative = inhibition, actives largely listed as inhibitors; hit rate 1.6% among 76,000; AID 1347048; calls by dose curve; also: nearly all actives have a fitted effect of over 60% in size
#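 Compound pre-incubated 30 min at room temperature on GloSensor-loaded HEK293 cells stably carrying hNpr1 and the pGS-40F cGMP biosensor. Stimulation uses hNppA at 0.1 nM final; luminescence is taken at baseline and 20 min post-agonist.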
# FLuc inh – Photinus pyralis luciferase inhibition; Potency, µM (highest dose often 115 µM), most hits filed as inhibitors; hit rate 2.5% among 76,000; purified P. pyralis luciferase, luminescence, biochemical; AID 1347043; also: nearly all actives have a fitted effect of over 65% in size
# Target sequence (P08659 whole entry, looked up): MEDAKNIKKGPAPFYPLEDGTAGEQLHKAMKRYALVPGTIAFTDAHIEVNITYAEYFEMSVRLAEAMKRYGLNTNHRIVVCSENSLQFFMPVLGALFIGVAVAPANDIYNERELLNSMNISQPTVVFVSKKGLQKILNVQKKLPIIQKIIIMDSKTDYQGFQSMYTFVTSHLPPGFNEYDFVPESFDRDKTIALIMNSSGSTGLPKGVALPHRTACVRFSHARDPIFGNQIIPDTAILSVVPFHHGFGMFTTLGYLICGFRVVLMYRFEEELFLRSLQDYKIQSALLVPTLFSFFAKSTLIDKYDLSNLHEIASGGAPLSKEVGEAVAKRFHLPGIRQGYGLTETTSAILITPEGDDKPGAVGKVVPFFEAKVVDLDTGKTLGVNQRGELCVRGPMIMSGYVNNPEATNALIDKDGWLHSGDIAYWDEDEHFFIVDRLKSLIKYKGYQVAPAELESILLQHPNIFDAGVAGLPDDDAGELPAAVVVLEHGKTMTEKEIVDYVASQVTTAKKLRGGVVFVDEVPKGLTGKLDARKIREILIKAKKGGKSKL
#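 Cell-free enzyme assay, 10nM P. pyralis luciferase, luciferin and ATP each at 10uM. Inhibition profiled over a 6-point titration, read as luminescence.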
# HEK293 tox – HEK 293 cell cytotoxicity | hit rate 6.6% among 94,000 | Potency, µM (titrated, usually from 115 µM), inactives show top-dose activity change, negative = cytotoxicity, hits mostly inhibitors | HEK 293 viability, ATP luminescence (CellTiter-Glo), 48-72 h; also: nearly all actives have a fitted effect of over 60% in size
#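 Read-out: CellTiter-Glo ATP luminescence. Cells: HEK 293, 250 cells/well. Exposure: 48 or 72 hr, 37 degree Celsius.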
# NIH3T3 tox – kills NIH 3T3 cells | NIH 3T3 viability, CellTiter-Glo ATP luminescence, 48-72 h | Potency, µM (series often up to 96.7 µM), without a hit: at the top dose activity change, negative = cytotoxicity, usual class: inhibitors | hit rate 4.3% among 94,000 | AID 1345082; also: nearly all actives have a fitted effect of over 55% in size
#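 ATP-dependent luminescence (CellTiter-Glo) served as the viability signal for NIH 3T3 cells treated with compound for 48 or 72 hr at 37 °C.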
# Numbers without * were called inactive; i = inactive; ? = inconclusive; . = no result given; [ ] = remark or other dose. Hits are enriched below; roughly 11% of the tested compounds scored in any of these assays. Unless noted, calls follow the shape of the dose curve; as a rule, active = well fitted curve in the direction sought with a large enough effect; inconclusive = small, poorly fitted or top-dose-only effect, or another doubt; inactive = no such curve, though single readings can be large; an effect the other way counts as inactive or inconclusive. % is scaled to controls: 0 for no effect and ±100 for the full control effect; potency is read from the fitted curve at half-maximal effect.
SMILES,NPR1 antag,FLuc inh,HEK293 tox,NIH3T3 tox
Cc1c(CN2CC(=O)N(CC(C)C)CC(OCc3ccccc3F)C2)c(=O)n(-c2ccccc2)n1C (stereo not given),4%,i,0%,-7%
Cc1ccc(-n2c(C3CCN(C(=O)Cc4ccc(Cl)cc4)CC3)n[nH]c2=O)cc1,0%,i,-1%,45µM*
O=C(NCCCc1ccccc1)C1CCCN(Cc2cccc(-c3ccsc3)c2)C1 (stereo not given),.,.,40µM*,35µM*
COc1ccc(C(=O)N2CCC(Oc3ccc(-c4noc(-c5ccccc5)n4)cc3)C2)cn1 (stereo not given),11µM*,?,-25%,-22%
COc1cccc(CCC(=O)N2CCC(Cc3nc(-c4cnccn4)no3)CC2)c1,2%,i,-5%,-22%
CCn1cnnc1CC1CCCN(C(=O)NCc2ccccc2)C1 (stereo not given),.,.,-2%,-13%
CNC(=O)c1cc(C2CC2)nc2c1c(C1CCCN1C(=O)c1ccc(F)cc1)nn2C (stereo not given),.,.,-10%,-26%
CCc1cccc2c(C(CC(=O)N3CCCC3)c3cccc(Cl)c3)c[nH]c12 (stereo not given),-2%,i,?,-24%
CSc1cccc(NC(=O)Cn2c(N3CCc4ccccc4C3)nc(C)cc2=O)c1,-19%,i,?,?
O=C(NC1CCCC1)c1csc(N2CCN(c3ccccc3F)CC2)n1,?,i,?,25µM*
CC1(C(=O)NCC2CC2)CCc2cnc(NCc3ccccc3)nc21 (stereo not given),-4%[70.6 µM],i,40µM*,?
COc1ccc2[nH]c3c(c2c1)CCNC31CCN(C(=O)c2ccc(C)nc2)CC1,1%,i,79µM*,-11%
O=C(NCC1CCOCC1)c1cnc2n[nH]c(-c3ccccc3)c2n1,4%[70.6 µM],i,?,79µM*
Cc1nc(C2CC23CCN(S(=O)(=O)c2cccnc2)CC3)no1 (stereo not given),.,.,4%,-8%
COc1ccc(Cl)cc1C(=O)N1CCC2(CC1)NC(=O)N(c1cccc(F)c1)N2,5%,i,?,?
C[C@@H](NC(=O)C1CCCCC1)c1c(-c2ccc(F)cc2)noc1C(=O)O,-1%[70.6 µM],i,-7%[172 µM],40µM*
O=C(NC1CC1)C1CCCCN1Cc1ccc(-c2ccsc2)cc1 (stereo not given),.,.,?,79µM*
Fc1ccc2nc([C@H]3CCN(C4CCC4)C3)[nH]c2c1,40µM*,5µM*,?,?
Cc1ccc(-c2ccccc2CN2CCN(C(=O)NC3CCCC3)CC2)cc1Cl,.,.,22µM*,20µM*
COCC1CN(C)CC12CCN(C(=O)Cc1ccc(OC)c(Cl)c1)CC2 (stereo not given),0%,i,89µM*,-22%
CC(C)CNC(=O)C(NC(=O)c1ccccc1)C1CCN(C(=O)CC(C)C)CC1 (stereo not given),5%,i,?,-10%
COc1ccccc1-c1ccc2c(C(=O)N(C)C)nn(C)c2n1,.,.,-7%[172 µM],1%[138 µM]
Cc1nc2c(c(N3CCCC(COc4cccc(F)c4)C3)n1)CCNCC2 (stereo not given),-5%,i,22µM*,?
CNC(=O)c1cc(C)nc2onc(C3CCN(C(=O)Cc4ccc(F)cc4)C3)c12 (stereo not given),.,.,0%,-16%
O=C(Nc1ccccc1F)NC1CCN(Cc2cccc(-c3ccc(F)c(F)c3)c2)CC1,.,.,?,11µM*
SMILES,NPR1 antag,FLuc inh,HEK293 tox,NIH3T3 tox
COc1ccc(C(=O)N2CCN(C(=O)c3cccc(-c4ccc(OC)nn4)c3)CC2)cc1,.,.,-27%,?
Cc1ccccc1NC(=O)Cn1ccn2nc3c(c2c1=O)CCCCC3,-12%,?,-3%,-4%
Cc1cc(C)cc(-c2ccc(CN3CCCC3C(=O)NCc3cccnc3)cc2)c1 (stereo not given),.,.,50µM*,?
COc1cccc(CN2CCCC(C(=O)NCc3ccccc3)CCNC(=O)CC2)c1 (stereo not given),0%,i,i,-1%
CC(C)(CC1Cc2ccccc2C1)NC(=O)C1CC2(CCNCC2)CN1 (stereo not given),0%,i,25µM*,32µM*
COC(=O)[C@@H]1Cc2c([nH]c3ccccc23)[C@H]2C[C@@H](NCCCn3ccnc3)C[C@@H](c3cccc(Cl)c3)N21,-12%,i,28µM*,18µM*
O=C(c1ccccc1Cl)N1CCCC(c2nn(-c3cccc(Cl)c3)c(=O)[nH]2)C1 (stereo not given),14%,i,35µM*,35µM*
CC(=O)c1ccc(NC(=O)c2cc3n(n2)CC(c2ccc(Br)cc2)OC3)cc1 (stereo not given),?,i,?,-13%
O=C(NCc1cccc(F)c1)C1CCN(C(=O)c2ncn3c2COC(c2ccc(F)cc2)C3)CC1 (stereo not given),2%,32µM*,6%,1%
CNC(=O)C1CCCN(Cc2cccc(-c3ccccc3OC)c2)C1 (stereo not given),.,.,?,-25%
Cn1cc(CN2CCOc3cc([S+](=O)([O-])Nc4cccnc4)ccc3C2)cn1,6%[70.6 µM],i,3%[172 µM],100µM*
COc1ccc(NC(=O)C2(C)CN(C)Cc3ccc(NCc4ccccc4)nc32)cc1 (stereo not given),-17%[70.6 µM],i,?,45µM*
COc1ccc(-c2noc(-c3nc(-c4ccc(OC)c(OC)c4)no3)n2)cc1OC,1%,i,-1%,i
COc1ccc(CNC(=O)N2CCOc3ccc(N(C)C)cc3C2)cc1,.,.,?,-30%
O=C(NCCc1ccc(Cl)cc1)c1nc(-c2ccc(Cl)cc2Cl)c2cnccn12,.,.,?,-26%
COc1ccc(NC(=O)Cn2ccn3nc4c(c3c2=O)CC(C)CC4)cc1Cl (stereo not given),5%,i,0%,-5%
Cc1noc2c(-c3cccc(CO)c3)cc(-c3cccc(C(F)(F)F)c3)nc12,-3%[70.6 µM],i,45µM*,25µM*
CSc1cccc(NC(=O)C2CCN(c3cnc4nc(C)c(C)nc4c3)CC2)c1,3%,?,?,-12%
C#CCNC(=O)c1nc(-c2ccccc2OC)c2ccccn12,.,.,-4%,-17%
COCCn1nnnc1C1CC2(CCOCC2)C(=O)N1Cc1ccc(C)c(C)c1 (stereo not given),.,.,-6%,-21%
CCC1Oc2ccc(NC(=O)C3CCCC3)cc2CN(Cc2ccc(F)cc2Cl)C1=O (stereo not given),-20%,i,?,?
COc1ccccc1OCCNC(=O)c1ccc2c(c1)C(O)CCCCCN2C (stereo not given),-13%,i,?,?
O=C(COc1ccc(Cl)cc1)N1CCC(c2n[nH]c(=O)n2Cc2ccc(F)cc2)CC1,-4%,i,?,3.2µM*
Cn1cc(CN2CCCC23CCN(c2ncccn2)CC3)c(-c2ccccc2)n1,4%,i,-8%,-11%

# High-throughput results as filed in PubChem.
